Here are results for ten compounds from PubChem BioAssay (NCI).

Compounds without any hit were thinned out: in the full panel of roughly 79,000, 15% have a hit. Unmarked numbers belong to inactive results. The source made the active and inactive calls. Rule as the data show it: active = growth inhibition above about 70%; inactive = the rest.

The nature of test [1]: NCI Yeast Anticancer Drug Screen. Data for the rad50 strain (AID 155).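 Also: 0% = growth of vehicle-only cultures of the same strain.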 Conditions: S. cerevisiae rad50 strain growth inhibition, active compounds read high. In short, it runs like this: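 Yeast carrying a defined DNA repair defect were exposed to test compounds, and growth was compared with vehicle-treated controls to give percent inhibition.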
The nature of test [2]: NCI Yeast Anticancer Drug Screen. Data for the mec2-1 strain (AID 157). Conditions: S. cerevisiae mec2-1 strain, active compounds read high. In short, it runs like this:
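Test agents were screened against the mec2-1 yeast strain, with defined DNA repair or cell cycle alteration. Growth was scored as inhibition against vehicle-only controls.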

Test [3] can be described thus: NCI Yeast Anticancer Drug Screen. Data for the sgs1 mgt1 strain (AID 161).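 Also: 0% = growth of cultures given vehicle only.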 Conditions: S. cerevisiae sgs1 mgt1 strain, active compounds read high. The procedure, abridged: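 Mutant yeast exposed to compound; growth scored against vehicle-only wells.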
Test [4] is described as follows: NCI Yeast Anticancer Drug Screen. Data for the cln2 rad14 strain (AID 165).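 Also: 0% = growth equal to vehicle treated cultures.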 Conditions: S. cerevisiae cln2 rad14 strain, active compounds read high. The procedure, abridged: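 Growth of compound-exposed yeast (cln2 rad14 genotype) measured and expressed as inhibition relative to vehicle.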
Test [5] is described as follows: NCI Yeast Anticancer Drug Screen. Data for the bub3 strain (AID 167). Conditions: S. cerevisiae bub3 mutant strain, active compounds read high. In short, it runs like this: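 Compounds were applied to a genetically altered yeast strain carrying a cell-cycle control defect. Growth inhibition was scored against vehicle-treated controls.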
Test [6] is described as follows: NCI Yeast Anticancer Drug Screen. Data for the mlh1 rad18 strain (AID 175). Conditions: S. cerevisiae mlh1 rad18 strain growth inhibition, active compounds read high. In short, it runs like this:
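In this whole-cell yeast screen, a strain with altered DNA damage repair is challenged with compound, and its growth is measured against matched vehicle-treated controls.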

The mark [7] stands for this setting: at 5.0 µM (retest, dose inferred, filed as 0.5).
The mark [8] stands for this setting: at 50.0 µM (retest, dose inferred, filed as 5.0).

As for `O=C(Nc1ccccc1)c1cc([N+](=O)[O-])ccc1O.[Ni]`, the growth inhibition was 51% in test [1] (setting [7]); 45% in test [1] (setting [8]); 69.3% in test [1] (at 50.0 µM); 34% in test [2] (setting [7]); 37% in test [2] (setting [8]); 57.6% in test [2] (at 50.0 µM). Moreover, the growth inhibition was 34% in test [3] (setting [7]); 100% (active) in test [3] (setting [8]); 77.5% (active) in test [3] (at 50.0 µM); 46% in test [4] (setting [7]); 100% (active) in test [4] (setting [8]); 33.5% in test [4] (at 50.0 µM). Also, the growth inhibition is 54% in test [5] (setting [7]); 99% (active) in test [5] (setting [8]); 59.8% in test [5] (at 50.0 µM); 38% in test [6] (setting [7]); 36% in test [6] (setting [8]); 52.3% in test [6] (at 50.0 µM).

`COc1ccc2c(ccc3oc([N+](=O)[O-])cc32)c1`: the growth inhibition in test [1] (setting [7]) was 93% (active); in test [1] (setting [8]), 95% (active); in test [1] (at 50.0 µM), 85.9% (active); in test [2] (setting [7]) it was 96% (active); in test [2] (setting [8]) it was 97% (active); in test [2] (at 50.0 µM), 91% (active). The growth inhibition is 93% (active) in test [3] (setting [7]); 94% (active) in test [3] (setting [8]); 79.8% (active) in test [3] (at 50.0 µM); 97% (active) in test [4] (setting [7]); 96% (active) in test [4] (setting [8]); 85.2% (active) in test [4] (at 50.0 µM). Moreover, the growth inhibition is 87% (active) in test [5] (setting [7]); 91% (active) in test [5] (setting [8]); 68% in test [5] (at 50.0 µM); 95% (active) in test [6] (setting [7]); 96% (active) in test [6] (setting [8]); 84.2% (active) in test [6] (at 50.0 µM).

For the compound `COc1ccc(/C=C\[N+](=O)[O-])cc1OC`, the growth inhibition in test [1] (setting [7]) is 47%; in test [1] (setting [8]), 97% (active); in test [1] (at 50.0 µM) it was 99.4% (active); in test [2] (setting [7]), 27%; in test [2] (setting [8]) it was 99% (active); in test [2] (at 50.0 µM) it was 99.7% (active). Further, the growth inhibition in test [3] (setting [7]) was 25%; in test [3] (setting [8]), 99% (active); in test [3] (at 50.0 µM) it was 99.7% (active); in test [4] (setting [7]), 12%; in test [4] (setting [8]), 99% (active); in test [4] (at 50.0 µM), 99% (active). Moreover, the growth inhibition was 14% in test [5] (setting [7]); 99% (active) in test [5] (setting [8]); 99.3% (active) in test [5] (at 50.0 µM); 28% in test [6] (setting [7]); 99% (active) in test [6] (setting [8]); 99.5% (active) in test [6] (at 50.0 µM).

Turning to `Cc1ccc(NCc2ccccc2)cc1[As](=O)(O)O`, the growth inhibition in test [1] (setting [7]) was -1%; in test [1] (setting [8]) it was 97% (active); in test [1] (at 50.0 µM), 47%; in test [2] (setting [7]), -2%; in test [2] (setting [8]) it was 96% (active); in test [2] (at 50.0 µM), 12.9%. Also, the growth inhibition was -4% in test [3] (setting [7]); 67% in test [3] (setting [8]); 8.3% in test [3] (at 50.0 µM); -5% in test [4] (setting [7]); 94% (active) in test [4] (setting [8]); -16.8% in test [4] (at 50.0 µM). For the same compound, the growth inhibition in test [5] (setting [7]) was -2%; in test [5] (setting [8]), 99% (active); in test [5] (at 50.0 µM), 41.5%; in test [6] (setting [7]), -1%; in test [6] (setting [8]) it was 99% (active); in test [6] (at 50.0 µM) it was 66.3%.

As to `C[PH+](C)C.C[PH+](C)C.[Au]`, the growth inhibition is 36% in test [1] (setting [7]); 70% (active) in test [1] (setting [8]); 85.7% (active) in test [1] (at 50.0 µM); 30% in test [2] (setting [7]); 89% (active) in test [2] (setting [8]); 91.8% (active) in test [2] (at 50.0 µM). Besides, the growth inhibition in test [3] (setting [7]) was 59%; in test [3] (setting [8]), 82% (active); in test [3] (at 50.0 µM), 91% (active); in test [4] (setting [7]), 18%; in test [4] (setting [8]) it was 32%; in test [4] (at 50.0 µM), 88% (active). Further, the growth inhibition in test [5] (setting [7]) was 27%; in test [5] (setting [8]), 57%; in test [5] (at 50.0 µM), 89.5% (active); in test [6] (setting [7]), 68%; in test [6] (setting [8]), 91% (active); in test [6] (at 50.0 µM), 89% (active).

For the compound `S=c1[nH]c2ccccc2s1.[Pb]`, the growth inhibition is -11% in test [1] (setting [7]); 16% in test [1] (setting [8]); 93.7% (active) in test [1] (at 50.0 µM); -1% in test [2] (setting [7]); 6% in test [2] (setting [8]); 94.8% (active) in test [2] (at 50.0 µM). The growth inhibition in test [3] (setting [7]) was 0%; in test [3] (setting [8]), 8%; in test [3] (at 50.0 µM), 95.5% (active); in test [4] (setting [7]) it was -10%; in test [4] (setting [8]), -11%; in test [4] (at 50.0 µM) it was 64.2%. In addition, the growth inhibition in test [5] (setting [7]) was -4%; in test [5] (setting [8]), -7%; in test [5] (at 50.0 µM), 94% (active); in test [6] (setting [7]), -5%; in test [6] (setting [8]), -8%; in test [6] (at 50.0 µM), 90.9% (active).

For `O=[N+]([O-])c1ccc(CS(=O)(=O)C(Cl)(Cl)Cl)o1`, the growth inhibition in test [1] (setting [7]) is 39%; in test [1] (setting [8]), 99% (active); in test [1] (at 50.0 µM) it was 95.5% (active); in test [2] (setting [7]) it was 25%; in test [2] (setting [8]) it was 100% (active); in test [2] (at 50.0 µM) it was 98.5% (active). Further, the growth inhibition is 16% in test [3] (setting [7]); 99% (active) in test [3] (setting [8]); 97.5% (active) in test [3] (at 50.0 µM); 3% in test [4] (setting [7]); 99% (active) in test [4] (setting [8]); 94% (active) in test [4] (at 50.0 µM). In addition, the growth inhibition was 8% in test [5] (setting [7]); 98% (active) in test [5] (setting [8]); 90.3% (active) in test [5] (at 50.0 µM); 18% in test [6] (setting [7]); 99% (active) in test [6] (setting [8]); 98.8% (active) in test [6] (at 50.0 µM).

For the compound `CCCC(C)(COC(N)=O)COC(=O)NC1CC1` (stereo not given), the growth inhibition in test [1] (setting [7]) is -8%; in test [1] (setting [8]), 0%; in test [1] (at 50.0 µM) it was 21.9%; in test [2] (setting [7]), -12%; in test [2] (setting [8]) it was 0%; in test [2] (at 50.0 µM), 0.05%. Further, the growth inhibition in test [3] (setting [7]) was -8%; in test [3] (setting [8]) it was 0%; in test [3] (at 50.0 µM), 36.3%; in test [4] (setting [7]) it was -2%; in test [4] (setting [8]) it was -6%; in test [4] (at 50.0 µM), 37.1%. The growth inhibition is 0% in test [5] (setting [7]); -5% in test [5] (setting [8]); -4.4% in test [5] (at 50.0 µM); 14% in test [6] (setting [7]); 7% in test [6] (setting [8]); -2% in test [6] (at 50.0 µM).

In the case of `Sc1nc2ccccc2s1.Sc1nc2ccccc2s1.Sc1nc2ccccc2s1.Sc1nc2ccccc2s1.[Cl][Rh][Cl]`, the growth inhibition in test [1] (setting [7]) is 20%; in test [1] (setting [8]), 95% (active); in test [1] (at 50.0 µM), 95.7% (active); in test [2] (setting [7]) it was 12%; in test [2] (setting [8]) it was 96% (active); in test [2] (at 50.0 µM), 98.5% (active). Besides, the growth inhibition in test [3] (setting [7]) is 38%; in test [3] (setting [8]), 97% (active); in test [3] (at 50.0 µM), 93.3% (active); in test [4] (setting [7]) it was 0%; in test [4] (setting [8]), 94% (active); in test [4] (at 50.0 µM), 97.1% (active). Also, the growth inhibition is 31% in test [5] (setting [7]); 97% (active) in test [5] (setting [8]); 96.8% (active) in test [5] (at 50.0 µM); 43% in test [6] (setting [7]); 96% (active) in test [6] (setting [8]); 97.7% (active) in test [6] (at 50.0 µM).

`Cc1nnc2n1-c1ccc(Cl)cc1C(c1ccccc1)=[N+]([O-])C2`: the growth inhibition in test [1] (setting [7]) was 4%; in test [1] (setting [8]) it was 0%; in test [1] (at 50.0 µM) it was -16.8%; in test [2] (setting [7]), -3%; in test [2] (setting [8]) it was -9%; in test [2] (at 50.0 µM), -0.7%. In addition, the growth inhibition was 1% in test [3] (setting [7]); 3% in test [3] (setting [8]); 3.05% in test [3] (at 50.0 µM); 1% in test [4] (setting [7]); 12% in test [4] (setting [8]); 64.7% in test [4] (at 50.0 µM). For the same compound, the growth inhibition in test [5] (setting [7]) is -1%; in test [5] (setting [8]), -1%; in test [5] (at 50.0 µM), 7.45%; in test [6] (setting [7]), -3%; in test [6] (setting [8]), -4%; in test [6] (at 50.0 µM) it was -6.2%.
